Measured values as given in PubChem BioAssay (EPA / NIEHS).
Active and inactive are the calls of the source. The calls were made as follows: active = hit-call score of the fitted dose curve at least 0.9, where 1 is the maximum; inactive = score below 0.9.

How the values were obtained:
Conditions in all cases: mRNA level, 48 h; actives raise or lower the signal
[1] = read-out: Fatty Acid-Binding Protein 1 (FABP1), FABP1 (gene 2168); assay: LTEA_HepaRG_FABP1: Life Technologies and Expression Analysis (LTEA) Assay for Fatty Acid-Binding Protein 1 (FABP1) using HepaRG (AID 2283494)
How it was run: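 HepaRG, 48 h post-plating switched to serum-free induction medium, then dosed 48 h (duplicate, 8 pts, ≤100 uM, 0.5% DMSO). RNA → Fluidigm TaqMan qRT-PCR, FABP1 normed to ACTB/GAPDH/POLR2A. Bidirectional curve fit vs DMSO.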

[2] = read-out: Cytochrome P450 4A22 (Homo sapiens) (UniProt Q5TCH4); assay: LTEA_HepaRG_CYP4A22: Life Technologies and Expression Analysis (LTEA) Assay for Cytochrome P450 4A22 (CYP4A22) using HepaRG (AID 2283495)
How it was run: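 Differentiated HepaRG cells in serum-free induction medium exposed 48 h in duplicate to eight half-log concentrations up to 100 uM in 0.5% DMSO. CYP4A22 mRNA quantified by TaqMan qRT-PCR, normalized to ACTB, GAPDH and POLR2A; bidirectional fit versus DMSO.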

[3] = read-out: Cytochrome P450 7A1 (Homo sapiens) (UniProt P22680); assay: LTEA_HepaRG_CYP7A1: Life Technologies and Expression Analysis (LTEA) Assay for Cytochrome P450 7A1 (CYP7A1) using HepaRG (AID 2283496)
How it was run: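 Gene expression endpoint in human HepaRG liver cells treated for 48 h with test chemicals (up to 100 uM, 0.5% DMSO). Values come from bidirectional concentration-response fitting versus DMSO.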

[4] = read-out: Glutathione S-Transferase (GSTA2), GSTA2 (gene 2939); assay: LTEA_HepaRG_GSTA2: Life Technologies and Expression Analysis (LTEA) Assay for Glutathione S-Transferase (GSTA2) using HepaRG (AID 2283497)
How it was run: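 HepaRG, 48 h dosing, 8-pt half-log CRC from 100 uM, 0.5% DMSO vehicle, n=2; RNA → Fluidigm TaqMan qRT-PCR; GSTA2 vs ACTB/GAPDH/POLR2A; gain/loss fit vs DMSO.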

[5] = read-out: Glutamate-cysteine ligase catalytic (GCLC), GCLC (gene 2729); assay: LTEA_HepaRG_GCLC: Life Technologies and Expression Analysis (LTEA) Assay for Glutamate-cysteine ligase catalytic (GCLC) using HepaRG (AID 2283498)
How it was run: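 Read-out is GCLC transcript level by Fluidigm-based TaqMan qRT-PCR, normalized to three housekeeping genes and fitted in both directions relative to 0.5% DMSO. Human HepaRG cells received chemicals for 48 h, up to 100 uM.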

[6] = read-out: growth arrest and DNA damage 45 (GADD45G), GADD45G (gene 10912); assay: LTEA_HepaRG_GADD45G: Life Technologies and Expression Analysis (LTEA) Assay for growth arrest and DNA damage 45 (GADD45G) using HepaRG (AID 2283499)
How it was run: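 Differentiated human HepaRG cells, 48 h post-plating, exposed 48 h in serum-free induction medium to 8 half-log concentrations (top 100 uM, 0.5% DMSO) in duplicate. GADD45G mRNA measured by Fluidigm TaqMan qRT-PCR, normalized to ACTB, GAPDH, POLR2A; bidirectional fit versus DMSO.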

[7] = read-out: Glutamate-cysteine ligase regulatory (GCLM), GCLM (gene 2730); assay: LTEA_HepaRG_GCLM: Life Technologies and Expression Analysis (LTEA) Assay for Glutamate-cysteine ligase regulatory (GCLM) using HepaRG (AID 2283500)
How it was run: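 Human liver HepaRG cultures receive test chemicals for 48 hours at up to 100 uM in 0.5% DMSO. GCLM expression is measured by qRT-PCR and analysed for increases or decreases against vehicle.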

[8] = read-out: Glutathione S-transferase M3 (GSTM3), GSTM3 (gene 2947); assay: LTEA_HepaRG_GSTM3: Life Technologies and Expression Analysis (LTEA) Assay for Glutathione S-transferase M3 (GSTM3) using HepaRG (AID 2283501)
How it was run: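 Differentiated human HepaRG cells were exposed in duplicate for 48 h in serum-free induction medium, 8 points from 100 uM top in half-log steps, 0.5% DMSO. GSTM3 mRNA was measured by TaqMan qRT-PCR, normalized to ACTB, GAPDH and POLR2A; bidirectional fit versus DMSO.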

[9] = read-out: Heat shock 70 kDa protein 1 (HSPA1A), gene 3303; assay: LTEA_HepaRG_HSPA1A: Life Technologies and Expression Analysis (LTEA) Assay for Heat shock 70 kDa protein 1 (HSPA1A) using HepaRG (AID 2283502)
How it was run: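 HSPA1A induction in human HepaRG liver cells is measured after 48 h of chemical treatment (100 uM maximum, 0.5% DMSO vehicle). Expression comes from qRT-PCR normalized to endogenous controls.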

[10] = read-out: Hypoxia-inducible factor 1-alpha (Homo sapiens) (UniProt Q16665); assay: LTEA_HepaRG_HIF1A: Life Technologies and Expression Analysis (LTEA) Assay for Hypoxia-inducible factor 1 (HIF1A) Trancription factor using HepaRG (AID 2283503)
How it was run: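 HepaRG, 48 h exposure, 8-pt half-log series from 100 uM, 0.5% DMSO vehicle, duplicates. Readout: HIF1A transcript by qRT-PCR (Fluidigm array), housekeeping-normalised. Bidirectional curve fit vs DMSO baseline.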

[11] = read-out: 3-Hydroxy-3-Methylglutaryl-CoA Synthase 2 (HMGCS2), HMGCS2 (gene 3158); assay: LTEA_HepaRG_HMGCS2: Life Technologies and Expression Analysis (LTEA) Assay for 3-Hydroxy-3-Methylglutaryl-CoA Synthase 2 (HMGCS2) using HepaRG (AID 2283504)
How it was run: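 Human HepaRG cells in serum-free induction medium were exposed in duplicate for 48 h to 8-point half-log series from 100 uM top in 0.5% DMSO. HMGCS2 mRNA measured by TaqMan qRT-PCR, normalised to ACTB, GAPDH, POLR2A; bidirectional fit versus DMSO.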

[12] = read-out: Insulin Like Growth Factor 1 (IGF1), IGF1 (gene 3479); assay: LTEA_HepaRG_IGF1: Life Technologies and Expression Analysis (LTEA) Assay for Insulin Like Growth Factor 1 (IGF1) using HepaRG (AID 2283506)
How it was run: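 Using human HepaRG liver cells, IGF1 transcript induction or suppression is measured 48 h after dosing across eight concentrations capped at 100 uM. Values derive from bidirectional concentration-response fitting with DMSO as baseline.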

[13] = read-out: Intercellular Adhesion Molecule 1 (ICAM1), ICAM1 (gene 3383); assay: LTEA_HepaRG_ICAM1: Life Technologies and Expression Analysis (LTEA) Assay for Intercellular Adhesion Molecule 1 (ICAM1) using HepaRG (AID 2283507)
How it was run: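 Differentiated human HepaRG cells in serum-free induction medium exposed 48 h in duplicate to 8 half-log concentrations (top 100 uM, 0.5% DMSO). ICAM1 mRNA quantified by TaqMan qRT-PCR, normalized to ACTB, GAPDH and POLR2A; bidirectional fitting versus DMSO.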

[14] = read-out: Insulin-like growth factor-binding protein 1 (IGFBP1), IGFBP1 (gene 3484); assay: LTEA_HepaRG_IGFBP1: Life Technologies and Expression Analysis (LTEA) Assay for Insulin-like growth factor-binding protein 1 (IGFBP1) using HepaRG (AID 2283508)
How it was run: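 HepaRG cells, plated 48 h then switched to serum-free induction medium, exposed in duplicate for 48 h to 8-point half-log series from 100 uM in 0.5% DMSO. mRNA measured by qRT-PCR, normalized to ACTB/GAPDH/POLR2A; bidirectional fit versus DMSO.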

[15] = read-out: Interleukin 6 (IL6), IL6 (gene 3569); assay: LTEA_HepaRG_IL6: Life Technologies and Expression Analysis (LTEA) Assay for Interleukin 6 (IL6) using HepaRG (AID 2283509)
How it was run: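 HepaRG, ~100,000 cells/well, 48 h pre-culture; serum-free induction medium; cmpd 8-pt half-log from 100 uM, 0.5% DMSO, duplicate, 48 h. Lysis in RLT, TaqMan qRT-PCR; gain or loss vs DMSO.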

[16] = read-out: Interleukin 6 Receptor (IL6R), IL6R (gene 3570); assay: LTEA_HepaRG_IL6R: Life Technologies and Expression Analysis (LTEA) Assay for Interleukin 6 Receptor (IL6R) using HepaRG (AID 2283510)
How it was run: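 Concentration-response in human liver HepaRG cells: eight concentrations from 100 uM downward by half-logs, 48 h exposure, 0.5% DMSO vehicle. IL6R mRNA change measured by qRT-PCR and fitted in both directions relative to vehicle.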

[17] = read-out: Potassium channel subfamily K member 1 (KCNK1), KCNK1 (gene 3775); assay: LTEA_HepaRG_KCNK1: Life Technologies and Expression Analysis (LTEA) Assay for Potassium channel subfamily K member 1 (KCNK1) using HepaRG (AID 2283511)
How it was run: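 Gain or loss of KCNK1 mRNA is the read-out, quantified by qRT-PCR against three housekeeping genes after 48 h chemical treatment of human HepaRG liver cells. Concentrations ran from 100 uM downward in half-log steps, vehicle 0.5% DMSO.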

[18] = read-out: Keratin 19 (KRT19), KRT19 (gene 3880); assay: LTEA_HepaRG_KRT19: Life Technologies and Expression Analysis (LTEA) Assay for Keratin 19 (KRT19) using HepaRG (AID 2283512)
How it was run: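 Differentiated HepaRG cells in serum-free induction medium, exposed 48 h in duplicate to 8 half-log concentrations up to 100 uM in 0.5% DMSO. KRT19 mRNA by qRT-PCR, normalized to ACTB, GAPDH, POLR2A; bidirectional fit vs DMSO.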

[19] = read-out: JUN Transcription Factor, JUN (gene 3725); assay: LTEA_HepaRG_JUN: Life Technologies and Expression Analysis (LTEA) Assay for JUN Transcription Factor using HepaRG (AID 2283513)
How it was run: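 Human HepaRG liver cells receive test chemicals in 0.5% DMSO for 48 h across an eight-point range topping at 100 uM. Expression changes in JUN are scored in both directions against the DMSO vehicle.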

[20] = read-out: HGF (gene 3082); assay: LTEA_HepaRG_HGF: Life Technologies and Expression Analysis (LTEA) Assay for Hepatocyte Growth Facto (HGF) using HepaRG (AID 2283505)
How it was run: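 Differentiated HepaRG cells in serum-free induction medium exposed 48 h in duplicate, 8 half-log concentrations from 100 uM in 0.5% DMSO. HGF mRNA by qRT-PCR, normalised to ACTB, GAPDH, POLR2A; bidirectional fitting.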

Sequence of Hypoxia-inducible factor 1-alpha (Homo sapiens) (Q16665 whole entry, looked up): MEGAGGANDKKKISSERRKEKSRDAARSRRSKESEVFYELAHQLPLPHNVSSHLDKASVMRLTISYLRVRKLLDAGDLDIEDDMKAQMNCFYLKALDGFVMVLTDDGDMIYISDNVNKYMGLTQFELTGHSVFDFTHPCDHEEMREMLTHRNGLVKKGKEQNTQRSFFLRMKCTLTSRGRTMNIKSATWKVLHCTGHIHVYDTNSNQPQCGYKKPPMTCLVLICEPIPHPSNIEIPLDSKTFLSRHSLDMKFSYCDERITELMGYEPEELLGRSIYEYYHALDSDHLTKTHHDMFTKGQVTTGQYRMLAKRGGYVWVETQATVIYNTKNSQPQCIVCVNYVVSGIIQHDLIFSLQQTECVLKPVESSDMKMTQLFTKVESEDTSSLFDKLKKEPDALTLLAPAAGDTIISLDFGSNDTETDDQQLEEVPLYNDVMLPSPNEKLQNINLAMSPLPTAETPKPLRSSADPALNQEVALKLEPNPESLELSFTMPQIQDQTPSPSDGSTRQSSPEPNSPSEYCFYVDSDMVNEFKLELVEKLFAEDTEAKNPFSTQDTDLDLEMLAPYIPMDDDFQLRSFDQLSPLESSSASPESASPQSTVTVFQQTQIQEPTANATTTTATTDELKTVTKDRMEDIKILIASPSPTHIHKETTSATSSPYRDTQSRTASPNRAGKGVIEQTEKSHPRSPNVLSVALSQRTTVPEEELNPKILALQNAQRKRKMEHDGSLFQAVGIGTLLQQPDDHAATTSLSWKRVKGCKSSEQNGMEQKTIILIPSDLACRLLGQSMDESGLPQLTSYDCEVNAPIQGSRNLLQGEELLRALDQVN

Q: `CCOc1cc(Oc2ccc(C(F)(F)F)cc2Cl)ccc1[N+](=O)[O-]` was tested. Which AC50 [1] did it give?
A: 30.4 µM (active)

Q: And the AC50 [2]?
A: 39.1 µM (active)

Q: What about the AC50 [3] of the same compound?
A: 34.8 µM (active)

Q: And the AC50 [4]?
A: 39.9 µM (active)

Q: And the outcome [5]?
A: inactive

Q: What about the outcome [6] of the same compound?
A: inactive

Q: And the AC50 [7]?
A: 50 µM (active)

Q: What about the outcome [8] of the same compound?
A: inactive

Q: What about the outcome [9] of the same compound?
A: inactive

Q: And the outcome [10]?
A: inactive

Q: And the AC50 [11]?
A: 41.9 µM (active)

Q: And the AC50 [12]?
A: 50 µM (active)

Q: What about the AC50 [13] of the same compound?
A: 50 µM (active)

Q: And the AC50 [14]?
A: 68.8 µM (active)

Q: What about the outcome [15] of the same compound?
A: inactive

Q: And the outcome [16]?
A: inactive

Q: What about the AC50 [17] of the same compound?
A: 30 µM (active)

Q: What about the AC50 [18] of the same compound?
A: 33.8 µM (active)

Q: What about the outcome [19] of the same compound?
A: inactive

Q: Which outcome [1] does the source give for `CCON=C(CC)C1=C(O)CC(c2c(C)cc(C)cc2C)CC1=O` (configuration not stated) here?
A: inactive

Q: What about the AC50 [2] of the same compound?
A: 18.9 µM (active)

Q: And the outcome [3]?
A: inactive

Q: And the outcome [4]?
A: inactive

Q: What about the outcome [5] of the same compound?
A: inactive

Q: What about the outcome [6] of the same compound?
A: inactive

Q: And the outcome [7]?
A: inactive

Q: And the outcome [8]?
A: inactive

Q: And the outcome [9]?
A: inactive

Q: And the outcome [11]?
A: inactive

Q: What about the outcome [20] of the same compound?
A: inactive

Q: What about the outcome [12] of the same compound?
A: inactive

Q: What about the outcome [13] of the same compound?
A: inactive

Q: And the outcome [14]?
A: inactive

Q: What about the outcome [15] of the same compound?
A: inactive

Q: What about the outcome [16] of the same compound?
A: inactive

Q: And the outcome [17]?
A: inactive

Q: What about the outcome [18] of the same compound?
A: inactive

Q: What about the outcome [19] of the same compound?
A: inactive

Q: Which AC50 [1] does the source give for `CC(Oc1ccc(Cl)cc1Cl)C(=O)O` (configuration not stated) here?
A: 50 µM (active)

Q: And the outcome [2]?
A: inactive

Q: What about the outcome [3] of the same compound?
A: inactive

Q: What about the outcome [4] of the same compound?
A: inactive

Q: And the outcome [5]?
A: inactive

Q: And the outcome [6]?
A: inactive

Q: And the outcome [7]?
A: inactive

Q: What about the outcome [8] of the same compound?
A: inactive

Q: What about the outcome [9] of the same compound?
A: inactive

Q: What about the outcome [11] of the same compound?
A: inactive

Q: And the outcome [20]?
A: inactive

Q: What about the outcome [12] of the same compound?
A: inactive

Q: What about the outcome [13] of the same compound?
A: inactive

Q: What about the outcome [14] of the same compound?
A: inactive

Q: What about the outcome [15] of the same compound?
A: inactive

Q: And the outcome [16]?
A: inactive

Q: What about the outcome [17] of the same compound?
A: inactive

Q: And the outcome [18]?
A: inactive

Q: What about the outcome [19] of the same compound?
A: inactive
